For 38 compounds, outcome and AC50 results are on record in PubChem BioAssay (EPA / NIEHS).

Structures are written as SMILES. Activity calls are given as the source filed them. Rule for the calls: active = hit-call score of the fitted dose curve at least 0.9, where 1 is the maximum; inactive = score below 0.9.

Nuclear respiratory factor 1 (Homo sapiens), sequence (Q16656 whole entry, looked up): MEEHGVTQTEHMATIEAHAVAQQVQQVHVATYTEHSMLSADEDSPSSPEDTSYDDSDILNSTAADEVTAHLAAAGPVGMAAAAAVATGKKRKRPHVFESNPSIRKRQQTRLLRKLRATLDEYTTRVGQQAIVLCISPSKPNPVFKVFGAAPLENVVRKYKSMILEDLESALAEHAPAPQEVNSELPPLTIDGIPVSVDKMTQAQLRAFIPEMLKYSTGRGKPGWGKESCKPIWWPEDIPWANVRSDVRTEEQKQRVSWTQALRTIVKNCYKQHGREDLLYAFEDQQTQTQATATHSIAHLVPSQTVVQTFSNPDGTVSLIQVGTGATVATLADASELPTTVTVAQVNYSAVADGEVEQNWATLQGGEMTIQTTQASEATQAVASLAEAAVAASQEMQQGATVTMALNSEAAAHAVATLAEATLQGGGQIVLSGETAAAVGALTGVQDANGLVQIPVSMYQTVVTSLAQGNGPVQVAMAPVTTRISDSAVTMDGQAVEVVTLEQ

One assay has as its target Nuclear respiratory factor 1 (Homo sapiens) (UniProt Q16656). Description: ATG_NRF1_CIS: Attagene CIS-FACTORIAL HepG2 Assay for human Nuclear Respiratory Factor 1 (NRF1) Orphan Gene (AID 2282987). The note with it: HepG2 NRF1 cis-element reporter, Attagene multiplex; actives raise or lower the signal. The gist of the method: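 Endogenous NRF1-driven reporter transcription in transfected HepG2 cells after 24 h treatment. Readout: RT-PCR products, 6-FAM labelled and resolved by capillary electrophoresis; changes fitted both directions relative to DMSO.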
For `OCCCc1cccnc1`, the outcome was inactive.

Regarding `OC(O)C(F)(F)C(F)(F)F`, the outcome was inactive.

Regarding `Brc1nc2ccccc2s1`, the outcome was inactive.

Consider `N#Cc1ccccc1O`, for which the result was inactive.

For the compound `COC(F)(C(F)F)C(F)(F)F` (stereo unspecified), the compound was called inactive.

On to `Nc1cccnc1N`, for which the call was inactive.

Regarding `CC(C)(C)c1cc(CCC(=O)OCC(COC(=O)CCc2cc(C(C)(C)C)c(O)c(C(C)(C)C)c2)(COC(=O)CCc2cc(C(C)(C)C)c(O)c(C(C)(C)C)c2)COC(=O)CCc2cc(C(C)(C)C)c(O)c(C(C)(C)C)c2)cc(C(C)(C)C)c1O`, the result was inactive.

As to `Nc1c(Br)cc([N+](=O)[O-])cc1Br`, the compound was classed as inactive.

Take `OCCCCC(F)(F)C(F)(F)C(F)(F)C(F)(F)F`: the compound was classed as inactive.

For `CCC(Cc1c(I)cc(I)c(N)c1I)C(=O)O` (stereo unspecified), the outcome was inactive.

Turning to `CCC/C=C/CO`, the result was inactive.

In the case of `CCOCN(C(=O)CS(=O)(=O)O)c1c(C)cccc1CC`, the compound was called inactive.

In the case of `O=C(Cl)c1ccc(Cl)cc1Cl`, the result was inactive.

For the compound `C[C@]12CC[C@H]3C(=CCc4cc(O)ccc43)[C@@H]1CCC2=O`, the call was inactive.

By AC50 is commonly meant the midpoint of the concentration-response curve, whichever way the signal moves. With `O=C1C=CC(=O)N1c1ccc(Cc2ccc(N3C(=O)C=CC3=O)cc2)cc1`, the concentration at half-maximal activity (AC50) was 60.1 µM (active).

For the compound `CN(N=O)C(=O)N[C@@H]1[C@@H](O)[C@H](O)[C@@H](CO)O[C@@H]1O`, the compound was classed as inactive.

For `O=C1c2c(O)ccc(Nc3ccc(CCO)cc3)c2C(=O)c2c([N+](=O)[O-])ccc(O)c21`, the result was inactive.

On to `Nc1cc([N+](=O)[O-])cc(Cl)c1O`, for which the result was inactive.

For the compound `CC(=O)CCC(C)C`, the call was inactive.

As for `CCOC(=O)CC(=O)C(F)(F)C(F)(F)F`, the result was inactive.

On to `O=S(=O)(O)CCC(F)(F)C(F)(F)C(F)(F)C(F)(F)F`, for which the call was inactive.

Take `CC(C)=CCCC(C)O` (stereo unspecified): the compound was called inactive.

As for `CCc1cc(Cc2cc(CC)c(N)c(CC)c2)cc(CC)c1N`, the compound was called inactive.

Turning to `CCN=c1cc2oc3cc(NCC)c(C)cc3c(-c3ccccc3C(=O)OCC)c-2cc1C`, the result was inactive.

Take `Cc1ccc2c(c1)OCC(=O)CO2`: the call was inactive.

For `CCn1c2ccccc2c2ccccc21`, the result was inactive.

As for `CCCCCCCCn1sc(Cl)c(Cl)c1=O`, the compound was called inactive.

On to `O=S(=O)(O)c1ccc(Cl)cc1`, for which the compound was classed as inactive.

Consider `Cc1ccc(S(=O)(=O)C(I)I)cc1`, for which the AC50 was 7.84 µM (active).

As for `CC(=O)c1ccccc1N`, the call was inactive.

On to `NC(=O)C(F)(F)C(F)(F)C(F)(F)F`, for which the call was inactive.

Regarding `Cc1cnccn1`, the compound was called inactive.

Regarding `CSc1ccc(O)cc1C`, the call was inactive.

Consider `CN(C)C(C)(C)CO`, for which the call was inactive.

For the compound `COCCC(=O)OC`, the compound was called inactive.

As for `C=C(C)CCCC`, the call was inactive.

Consider `CCOC(=O)CCC(C)=O`, for which the call was inactive.

In the case of `Cc1ccc([N+](=O)[O-])c(C)c1`, the call was inactive.

Test system in a further assay: not listed separately
Kind of assay: ATG_NFI_CIS: Attagene CIS-FACTORIAL HepG2 Assay for human Nuclear Factor I (NFI) (AID 2282989). Particulars: HepG2 cis-regulatory reporter, NFI response element transcription; actives raise or lower the signal. Put shortly:
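HepG2, transient MRTU, 24 h exposure; RNA→cDNA→PCR→FAM label→HpaI→CE fluorescence. Bidirectional fit, DMSO = baseline.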
`OCCCc1cccnc1`: the call was inactive.

Consider `OC(O)C(F)(F)C(F)(F)F`, for which the compound was classed as inactive.

For `Brc1nc2ccccc2s1`, the result was inactive.

For the compound `N#Cc1ccccc1O`, the compound was called inactive.

Regarding `COC(F)(C(F)F)C(F)(F)F` (stereo unspecified), the compound was called inactive.

Take `Nc1cccnc1N`: the call was inactive.

With `CC(C)(C)c1cc(CCC(=O)OCC(COC(=O)CCc2cc(C(C)(C)C)c(O)c(C(C)(C)C)c2)(COC(=O)CCc2cc(C(C)(C)C)c(O)c(C(C)(C)C)c2)COC(=O)CCc2cc(C(C)(C)C)c(O)c(C(C)(C)C)c2)cc(C(C)(C)C)c1O`, the compound was classed as inactive.

`Nc1c(Br)cc([N+](=O)[O-])cc1Br`: the call was inactive.

With `OCCCCC(F)(F)C(F)(F)C(F)(F)C(F)(F)F`, the compound was classed as inactive.

On to `CCC(Cc1c(I)cc(I)c(N)c1I)C(=O)O` (stereo unspecified), for which the result was inactive.

On to `CCC/C=C/CO`, for which the compound was called inactive.

In the case of `CCOCN(C(=O)CS(=O)(=O)O)c1c(C)cccc1CC`, the result was inactive.

On to `O=C(Cl)c1ccc(Cl)cc1Cl`, for which the result was inactive.

As to `C[C@]12CC[C@H]3C(=CCc4cc(O)ccc43)[C@@H]1CCC2=O`, the compound was called inactive.

As to `O=C1C=CC(=O)N1c1ccc(Cc2ccc(N3C(=O)C=CC3=O)cc2)cc1`, the result was inactive.

Turning to `CN(N=O)C(=O)N[C@@H]1[C@@H](O)[C@H](O)[C@@H](CO)O[C@@H]1O`, the compound was classed as inactive.

On to `O=C1c2c(O)ccc(Nc3ccc(CCO)cc3)c2C(=O)c2c([N+](=O)[O-])ccc(O)c21`, for which the compound was called inactive.

Turning to `Nc1cc([N+](=O)[O-])cc(Cl)c1O`, the outcome was inactive.

Turning to `CC(=O)CCC(C)C`, the call was inactive.

As for `CCOC(=O)CC(=O)C(F)(F)C(F)(F)F`, the outcome was inactive.

As to `O=S(=O)(O)CCC(F)(F)C(F)(F)C(F)(F)C(F)(F)F`, the compound was classed as inactive.

On to `CC(C)=CCCC(C)O` (stereo unspecified), for which the compound was classed as inactive.

Regarding `CCc1cc(Cc2cc(CC)c(N)c(CC)c2)cc(CC)c1N`, the AC50 is 53.4 µM (active).

As for `CCN=c1cc2oc3cc(NCC)c(C)cc3c(-c3ccccc3C(=O)OCC)c-2cc1C`, the AC50 was 17.5 µM (active).

As to `Cc1ccc2c(c1)OCC(=O)CO2`, the call was inactive.

Consider `CCn1c2ccccc2c2ccccc21`, for which the half-maximal activity concentration (AC50) was 152 µM (active).

Regarding `CCCCCCCCn1sc(Cl)c(Cl)c1=O`, the compound was called inactive.

For the compound `O=S(=O)(O)c1ccc(Cl)cc1`, the outcome was inactive.

As to `Cc1ccc(S(=O)(=O)C(I)I)cc1`, the AC50 was 8.6 µM (active).

As to `CC(=O)c1ccccc1N`, the call was inactive.

With `NC(=O)C(F)(F)C(F)(F)C(F)(F)F`, the compound was classed as inactive.

Turning to `Cc1cnccn1`, the call was inactive.

Consider `CSc1ccc(O)cc1C`, for which the compound was classed as inactive.

`CN(C)C(C)(C)CO`: the call was inactive.

Consider `COCCC(=O)OC`, for which the compound was called inactive.

For the compound `C=C(C)CCCC`, the outcome was inactive.

Turning to `CCOC(=O)CCC(C)=O`, the compound was classed as inactive.

With `Cc1ccc([N+](=O)[O-])c(C)c1`, the outcome was inactive.
